{"source": "PubChem BioAssay (NCI)", "note": "This is part of a sample that, as a whole, favours compounds with a hit. Of some 83,000 tested, about 20% had one in any assay.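 Values shown are percent growth following 48 h exposure of cells in 96-well plates to a single concentration of compound; below 10 was considered active.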 Values without a mark were called inactive. Active and inactive are the calls of the source.", "data": [{"test_system": "LOX IMVI melanoma", "assay": "NCI-60 one-dose screen, 48 h (100 = growth as untreated, 0 = no growth, -100 = all killed)", "conditions": "10 µM unless noted", "values": [{"compound": "CN1CCN(Cc2ccc(NC(=O)c3[nH]ncc3Nc3cc(OC4CCCC4)ncn3)cc2)CC1", "growth": "17.9%"}, {"compound": "Cn1c(/C=C(\\C#N)c2ccccc2)nc2c(N3CCOCC3)nc(Cl)nc21", "growth": "-87.9% (active)"}, {"compound": "CCN1C(=O)N(CC)C2Nn3c(s/c(=C\\c4ccccc4F)c3=O)=NC21", "note": "(stereo unspecified)", "growth": "44.3%"}, {"compound": "Cc1ccccc1CNC(=O)C1CN(c2ccc(Cl)cc2)N(c2ccc(Cl)cc2)C1=O", "note": "(stereo unspecified)", "growth": "92.9%"}, {"compound": "CCCCC1CCc2cccc3c(SCC(=O)N(C)c4ccc(Cl)cc4)cc[n+]1c23", "note": "(stereo unspecified)", "growth": "99.7%"}, {"compound": "Clc1ccc(Oc2ccc(Nc3ncnc4onc(-c5ccccc5)c34)cc2)c(Cl)c1", "growth": "98.4%"}, {"compound": "O=C(O)c1cn(C2CC2)c2cc(N3CCN(C(=O)C[n+]4ccccc4)CC3)c(F)cc2c1=O", "growth": "98.1%"}, {"compound": "O=C(CSc1nc2ccccc2c(=O)n1-c1ccccc1)Nc1ccc(C(=O)/C=C/c2ccc(Cl)cc2)cc1", "growth": "101%"}, {"compound": "Cc1nc(Nc2cn[nH]c2C(=O)Nc2ccc(CN3CCN(C)CC3)cc2)c2ccsc2n1", "growth": "72.8%"}, {"compound": "CN1C(=O)N(C)C2Nn3c(s/c(=C4\\C(=O)N(CCc5ccccc5)c5ccccc54)c3=O)=NC21", "note": "(stereo unspecified)", "growth": "54.8%"}, {"compound": "O=C(/C=C/c1ccc(C(F)(F)F)cc1)c1ccc(Nc2nc(NCCO)nc(N3CCOCC3)n2)cc1", "growth": "3.82% (active)"}, {"compound": "COc1cc(/C=C/C(=O)c2ccc(Nc3nc(NCCO)nc(N4CCOCC4)n3)cc2)cc(OC)c1OC", "growth": "11.1%"}, {"compound": "COc1cc(/C=C2\\CN(S(=O)(=O)c3ccccc3)C/C(=C\\c3cc(CN4CCCC4)c(O)c(OC)c3)C2=O)cc(CN2CCCC2)c1O", "growth": "-75.4% (active)"}, {"compound": "O=c1c2cc(F)ccc2sc2c(Nc3ccncc3)nc3ccccc3c12", "growth": "-66.7% (active)"}, {"compound": "O=c1c2cc(F)ccc2sc2c(NCCN3CCCC3)nc3ccccc3c12", "growth": "28.4%"}, {"compound": "CNC(=O)c1cc(Oc2ccc(CC(=O)Nc3cc(C(C)(C)C)cn3C)cc2)ccn1", "growth": "67%"}, {"compound": "COc1cc2nc(NC3CCCC3)nc(NC3CCN(C(C)C)CC3)c2cc1OC", "growth": "84.4%"}, {"compound": "O=C(NCc1ccco1)C1CN(c2ccc(Cl)cc2)N(c2ccc(Cl)cc2)C1=O", "note": "(stereo unspecified)", "growth": "45.9%"}, {"compound": "COc1cccc2cc(N(C)c3nc(C)nc4ccsc34)ccc12", "growth": "16.3%"}, {"compound": "CN1C(=O)N(C)C2(c3ccccc3)OC(=S)NC12c1ccccc1", "note": "(stereo unspecified)", "growth": "98.7%"}, {"compound": "Nc1nc(-c2cnccn2)nn1-c1nc2ccccc2s1", "growth": "105%"}, {"compound": "COc1ccc(N)c(-c2cc3c(c4c2[nH]c2ccc(OC)cc24)CCCC3)c1", "growth": "83.1%"}, {"compound": "COc1cccc(/C(C#N)=C/c2nc3c(N4CCOCC4)nc(Cl)nc3n2C)c1", "growth": "-88.2% (active)"}, {"compound": "O=c1c(-c2nc3ccccc3[nH]2)cc2ccccc2n1Cc1cn(Cc2ccc(N3CCOCC3)cc2)nn1", "growth": "78.7%"}, {"compound": "Cn1c2c(c(=O)[nH]c1=O)NC1=C(C(=O)c3ccccc31)C1(C=C(O)c3ccccc31)N2", "note": "(stereo unspecified)", "growth": "94.1%"}, {"compound": "COC(=O)/C(CCC=C(C)C)=C1\\[C@@H](OC(C)=O)C[C@@]2(C)[C@H]1C[C@@H](O)[C@H]1[C@@]3(C)CC[C@H](NCCCNCCCCNCCCN)[C@@H](C)[C@@H]3CC[C@@]12C", "growth": "52.9%"}]}]}
